Tau FP inhib: qHTS for Inhibitors of Tau Fibril Formation, Fluorescence Polarization; K18 P301L tau heparin fibrillization, Alexa594 FP, 6 h; Potency, µM (doses to about 57.7 µM), inactives show at the top dose activity, negative = inhibition, hits mostly inhibitors; actives 0.39% (n = 280,000); AID 1468, 2008; active means well fitted curve in the direction sought with a large enough effect; inconclusive means small, poorly fitted or top-dose-only effect, or another doubt; inactive means no such curve, though single readings can be large; an effect the other way counts as inactive or inconclusive; further: nearly all actives have a fitted effect of over 55% in size
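Steps: dispense K18 P301L tau (15 uM plus 0.24 uM Alexa 594 tracer, final) in pH 7 sodium acetate; add compound; add heparin (20 uM final); incubate 6 hr, 37 C; add ThT (30 uM final); after 1 hr ambient, read FP.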
Tau ThT inhib: qHTS for Inhibitors of Tau Fibril Formation, Thioflavin T Binding; recombinant tau K18 P301L, heparin-induced fibrillization, ThT fluorescence; Potency, µM (titrated, usually from 57.4 µM), without a hit: at the highest dose activity, negative = inhibition, usual class: inhibitors; actives 2.1% (n = 270,000); AID 1460, 2008; active means well fitted curve in the direction sought with a large enough effect; inconclusive means small, poorly fitted or top-dose-only effect, or another doubt; inactive means no such curve, though single readings can be large; an effect the other way counts as inactive or inconclusive; further: nearly all actives have a fitted effect of over 55% in size
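Fibril formation assay: tau K18 P301L at 15 uM with trace Alexa 594 label, heparin inducer 20 uM, pH 7 sodium acetate buffer, 37 C for 6 hr; endpoint ThT signal.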
ALDH1A1 inh: qHTS Assay for Inhibitors of Aldehyde Dehydrogenase 1 (ALDH1A1); Purified ALDH1A1, NADH fluorescence, propionaldehyde substrate; Aldehyde dehydrogenase 1A1 (Homo sapiens), P00352; Potency, µM (top dose mostly 75.3 µM), without a hit: at the highest dose activity, negative = inhibition, hits mostly inhibitors; actives 7.3% (n = 220,000);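 further: plate controls were no enzyme wells and a reference inhibitor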
Target sequence (P00352 whole entry, looked up): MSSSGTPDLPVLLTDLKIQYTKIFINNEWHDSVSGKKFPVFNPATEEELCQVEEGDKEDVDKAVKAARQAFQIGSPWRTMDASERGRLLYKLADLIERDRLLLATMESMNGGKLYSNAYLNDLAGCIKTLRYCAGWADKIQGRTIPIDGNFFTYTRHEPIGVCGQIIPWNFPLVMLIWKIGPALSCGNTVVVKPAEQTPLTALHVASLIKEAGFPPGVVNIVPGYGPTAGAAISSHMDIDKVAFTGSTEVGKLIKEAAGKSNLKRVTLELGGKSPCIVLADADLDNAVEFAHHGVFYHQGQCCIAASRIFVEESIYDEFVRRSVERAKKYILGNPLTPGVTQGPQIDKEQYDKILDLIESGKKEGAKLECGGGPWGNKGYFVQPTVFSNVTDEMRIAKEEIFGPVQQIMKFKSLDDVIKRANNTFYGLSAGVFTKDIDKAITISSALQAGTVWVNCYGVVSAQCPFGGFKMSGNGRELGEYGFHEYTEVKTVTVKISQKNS
JMJD2E inh: qHTS Assay for Inhibitors of Human Jumonji Domain Containing 2E (JMJD2E) | Lysine-specific demethylase 4E (Homo sapiens), B2RXH2 | JMJD2E catalytic domain, FDH-coupled NADH fluorescence (FDH is formaldehyde dehydrogenase) | Potency, µM (doses to about 57.1 µM), inactives show top-dose activity change, negative = inhibition, most hits filed as inhibitors | actives 1.6% (n = 230,000);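 further: 0% = wells with enzyme and -100% = buffer wells without enzyme; nearly all actives have a fitted effect of over 50% in size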
Tau fluor counter: Counterscreen qHTS for Inhibitors of Tau Fibril Formation, Fluorescence Polarization. actives 0.93% (n = 280,000). AID 1463, 2008. Potency, µM (titrated, usually from 57.7 µM), without a hit: at the highest dose activity change, negative = decrease. tau K18 P301L Alexa594 fluorescence, heparin fibrillization; active means well fitted curve in the direction sought with a large enough effect; inconclusive means small, poorly fitted or top-dose-only effect, or another doubt; inactive means no such curve, though single readings can be large; an effect the other way counts as inactive or inconclusive; further: nearly all actives have a fitted effect of over 55% in size
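Human tau K18 P301L (15 uM unlabeled, 0.24 uM Alexa 594-labeled) in 100 mM sodium acetate pH 7 with 20 uM heparin, 6 hr at 37 C. ThT 30 uM added, 1 hr ambient; Alexa 594 FP and total fluorescence read at 555/632 nm.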
HPGD block: qHTS Assay for Inhibitors of HPGD (15-Hydroxyprostaglandin Dehydrogenase) | 15-hydroxyprostaglandin dehydrogenase [NAD(+)] (Homo sapiens), P15428 | actives 4.3% (n = 150,000) | Potency, µM, without a hit: at the top dose activity change, negative = inhibition, usual class: inhibitors | purified HPGD, NADH fluorescence kinetic, PGE2 substrate
Target sequence (P15428 whole entry, looked up): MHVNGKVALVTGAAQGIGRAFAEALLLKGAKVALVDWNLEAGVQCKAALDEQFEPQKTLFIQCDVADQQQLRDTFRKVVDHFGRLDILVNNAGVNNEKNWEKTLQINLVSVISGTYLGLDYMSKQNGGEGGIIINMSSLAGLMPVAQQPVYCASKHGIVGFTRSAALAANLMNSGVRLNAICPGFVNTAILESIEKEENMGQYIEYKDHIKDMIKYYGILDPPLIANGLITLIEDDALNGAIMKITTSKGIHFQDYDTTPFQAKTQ
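20 nM HPGD preincubated 15 min at room temperature with compound in 50 mM Tris-HCl pH 8, 0.01% Tween 20. Started with 1 mM NAD+ and 30 uM prostaglandin E2; NADH fluorescence (360/450 nm) read 5 times over 30-s intervals, last minus first.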
Starred values were filed as active, the others as inactive; ? = inconclusive; . = no result given; [ ] = another dose, or the depositor's remark. The list is not random: actives were taken first. Their share in the collection is about 9.9%. Unless noted, the call rests on the fitted dose curve; in most records, active means well fitted inhibition curve with a large enough effect (not every such curve was filed as active); inconclusive means small, poorly fitted or top-dose-only effect, or another doubt; inactive means no such curve, though single readings can be large or run the other way. Unless noted, on the % scale 0 is the no-effect control and ±100 the full control effect; potency means the concentration at half of the fitted maximal effect.

SMILES	Tau FP inhib	Tau ThT inhib	ALDH1A1 inh	JMJD2E inh	Tau fluor counter	HPGD block
O=C(c1cc(-c2ccc3c(c2)OCO3)on1)N1CCOCC1	7.4%	-1.9%	-1.9%	0.2%	9.1%	31.6µM*
CC(C)(C)NC(=O)Cc1ccc(S(=O)(=O)N2CCCC2)s1	-1.1%	-15.3%	-8.5%	-3.3%	-21.3%	-5.3%
COc1ccc(N2CCN(S(=O)(=O)CCNC(=O)Cc3ccc(Cl)cc3)CC2)cc1	1.2%	-2.1%	.	.	-4.2%	.
CCOC(=O)CC(=O)CSc1nc2ccccc2c(=O)n1-c1ccc(C(=O)NCCOC)cc1	6.7%	?	-2.4%	0.2%	-4.6%	-26.8%
COc1ccc(-c2n[nH]c(C)c2-c2ccc(Cl)cc2)c(O)c1	-10.4%	?	-7.3%	?	20µM*[quencher]	-20.7%
CCCCOc1ccc(C(=O)NCCc2sc(-c3cccc(F)c3)nc2C)cc1	-5.9%	?	.	.	-15.5%	.
CCCCC(=O)N1CCc2cc(OC)c(OC)cc2C1COc1ccc(C(=O)OCC)cc1 (stereo unspecified)	?	-17.5%	.	.	-8.7%	.
Cc1ccccc1C(=O)N1CCN(c2ccc([N+](=O)[O-])c(NCc3cccnc3)c2)CC1	5.4%	?	15.8µM*	-7.1%	-8.3%	-12.6%
COc1cccc(/C=c2\sc3nc(-c4cccs4)nn3c2=O)c1OC	?	?	3.6%	0.3%	-21.1%	14.1µM*
Cc1cc(Nc2cccc(C(F)(F)F)c2)nc2ccc(NC(=O)c3cccc(Cl)c3)cc12	?	?	.	.	7.08µM*[quencher]	.
CCOC(=O)c1nc(Nc2ccc(N3CCC(C)CC3)cc2)c2ccccc2n1	13.4%	?	-3.3%	-6.4%	11.2µM*[quencher]	.
O=[N+]([O-])c1ccccc1N/N=C/c1cc2ccccc2nc1Cl	6.2%	2.24µM*	?	-1.1%	-28.9%	-23.5%
CC(Oc1ccc(Cl)cc1Cl)C(=O)NC1CCSC1=O (stereo unspecified)	0.6%	-0.6%	12.2%	-0.9%	2.1%	14.1µM*
Cc1ccc(C(=O)N2CCCC2)cc1Br	7.6%	-10.7%	11.6%	4.7%	-6.3%	20µM*
COC(=O)CSC1=C(C#N)C(c2ccc3c(c2)OCO3)C2=C(CCCC2=O)N1 (stereo unspecified)	10.8%	-7.8%	-5.3%	-3.5%	-6.0%	-18.3%
O=C(Nc1cccnc1)c1ccccc1Oc1ccccc1	-6.5%	-8.5%	17.8µM*	3.3%	-5.7%	-14.5%
COC(=O)c1cc(OC)c(OC)cc1N=CC1=C(O)CC(C)(C)CC1=O	0.8%	-6.5%	1µM*	5.9%	0.2%	?
CC[n+]1c(/C=C(\C)SC)sc2ccccc21	-0.4%	1.4%	5.97µM*	-5.3%	-3.4%	28.2µM*
O=C(CN1C(=O)c2ccccc2C1=O)NCCc1c[nH]c2ccc(Cl)cc12	7.6%	-6.6%	9.6%	7.9%	-14.8%	-15.0%
O=C(COc1cccnc1[N+](=O)[O-])Nc1ccc(Cl)c(S(=O)(=O)N2CCOCC2)c1	-2.6%	-11.5%	14.1µM*	5.4%	-21.6%	.
CCOc1ccccc1NC(=O)NCCn1c(=O)oc2ccc(C)cc21	-5.2%	-15.9%	.	.	-26.6%	.
CCC(Sc1ccc2nnc(-c3ccc(OC)c(OC)c3)n2n1)C(=O)O (stereo unspecified)	5.9%	-13.2%	?	?	-6.1%	14.1µM*
Cn1cnnc1SCC(=O)c1ccc2c(c1)OCCO2	-5.3%	-14.2%	8.91µM*	2.4%	-6.2%	-22.0%
Cc1ccc(C(=O)c2cc(C)sc2N)cc1	0.7%	?	-21.4%	5.5%	-22.8%	.
CCOC(=O)c1nc(N2CCN(C(=O)OCC)CC2)c2c3c(sc2n1)CCCC3	-8.7%	?	?	?	-10.3%	?
SMILES	Tau FP inhib	Tau ThT inhib	ALDH1A1 inh	JMJD2E inh	Tau fluor counter	HPGD block
CCc1ccccc1NS(=O)(=O)c1ccc2[nH]cc(C(=O)NCc3ccco3)c(=O)c2c1	8.3%	-7.5%	14.2%	4.6%	-4.5%	-7.4%
COc1nc2ccccc2nc1CCC(=O)O	2.7%	11.8%	1.1%	2.4%	10.5%	.
CCOC(=O)c1c(NC(=O)COc2cccc3c2CCN(C)C3=O)sc2c1CCC2	-1.8%	-14.2%	20µM*	?	1.7%	?
Cn1c(C(=O)NCc2cccc(Cl)c2)cc2oc3ccccc3c21	-13.8%	-8.9%	.	.	?	.
COC(=O)c1cn(NC(=O)c2ccc([N+](=O)[O-])cc2Cl)c(=O)c2ccccc12	2.2%	-2.3%	3.0%	4.2%	1.2%	.
COc1ccc(NC(=O)CSc2nnc(Cc3cccs3)n2-c2ccc(C)cc2)cc1	4.7%	-16.1%	15.8µM*	9.1%	-28.2%	-5.7%
COc1ccc2c(c1)c1ccc3c(c1n2C)C(=O)C=CC3=O	15.8µM*	5.01µM*	0.282µM*	-13.2%	3.55µM*[quencher]	.
Cc1cc2c(C)nc(N/N=C/c3ccc(F)cc3)nc2o1	6.1%	?	-2.5%	-2.7%	-14.9%	?
CC(NS(=O)(=O)c1ccccc1)C(c1cccs1)N1CCOCC1 (stereo unspecified)	7.3%	1.2%	?	-4.2%	-7.7%	1.5%
CC(C)CC(=O)NC(=S)Nc1cccc(NC(=O)c2ccccc2Cl)c1	1.9%	-8.5%	?	-7.2%	-22.8%	-10.1%
CCS(=O)(=O)c1oc(-c2ccc(F)cc2)nc1S(=O)(=O)c1ccc(Br)cc1	?	-2.3%	.	.	10.6%	.
Cc1cc(C)c2cc(CN(Cc3ccco3)C(=S)NCC3CCCO3)c(=O)[nH]c2c1 (stereo unspecified)	-9.4%	?	25.1µM*	?	-14.4%	.
CCOc1ccc(-n2nc(CO)c(C(=O)NCc3cccc(OC)c3)n2)cc1	2.7%	?	.	.	-12.1%	.
COC(=O)c1cccc(NC(=S)Nc2cccc(Cl)c2C)c1	?	0.4%	?	-10.8%	-4.3%	-11.3%
O=C(Nc1nccs1)c1ccc(N2C(=O)C3CCCCC3C2=O)cc1 (stereo unspecified)	4.7%	8.9%	?	5.6%	1.8%	.
Brc1ccc2nc3c(n2c1)CCCC3	2.2%	-7.6%	1.7%	5.8%	5.1%	-15.9%
Cc1ccc(Cl)cc1N1CCN(S(=O)(=O)c2ccc3c(c2)CCCN3C(=O)C2CCC2)CC1	4.5%	-0.7%	.	.	-1.5%	.
